Molecules are shown by their SMILES. Records with an inconclusive call do not appear. Entries that show only a call come without a potency. Activity calls are given as the source filed them. Calls follow the shape of the dose curve; as a rule, active = well fitted inhibition curve with a large enough effect; inconclusive = small, poorly fitted or top-dose-only effect; inactive = flat fitted curve, though single readings scatter.

The assay deals with Calcium and integrin-binding protein 1 (Homo sapiens) (UniProt Q99828). The assay is described as follows: Primary qHTS for Identification of Calcium Integrin Binding Protein 1 (CIB1) Competitor (AID 1508620).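 Also: GST tagged CIB1 binding a fluorescein labelled alphaIIb integrin peptide tracer; top concentration of the series differs between compounds.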 The note with it: CIB1-GST / FITC-alphaIIb peptide fluorescence polarization; series mostly up to 114 µM. The essentials: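 CIB1-GST (1 uM final) and compound incubated 15 min at room temperature before adding FITC-alphaIIb peptide tracer (100 nM final). Competition for binding read by fluorescence polarization (ex 480, em 540) after another 15 min at room temperature.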
Chain of Calcium and integrin-binding protein 1 (Homo sapiens) (Q99828 whole entry, looked up): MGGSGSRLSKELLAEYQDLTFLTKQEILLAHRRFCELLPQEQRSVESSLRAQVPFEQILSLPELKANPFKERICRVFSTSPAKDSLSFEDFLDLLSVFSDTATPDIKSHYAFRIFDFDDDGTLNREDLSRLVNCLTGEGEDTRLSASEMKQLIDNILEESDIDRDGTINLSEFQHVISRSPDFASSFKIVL
`CCCCN(C)C(=O)Cn1nc(-c2ccncc2)ccc1=O`: the Potency entry was “inactive”.

In the case of `Cc1ccc(S(=O)(=O)Nc2cccc3ccc[n+](C)c23)cc1`, the Potency entry was “inactive”. On to `O=C(Nc1cncnc1)c1cccs1`, for which the Potency entry was “inactive”. The result for `Cc1cc2c(s1)c1cnn(Cc3cccc(Cl)c3)c(=O)c1n2C` reads “inactive”; that for `CCC(O)(c1nnc(NCc2ccc3c(-c4ccc(F)cc4)cc(=O)oc3c2)o1)C(F)(F)F` (centres undefined), “inactive”; that for `Cc1cc(C=CC#N)cc(C)c1Nc1nc(Nc2ccc3c(c2)CCC3)c2[nH]cnc2n1`, “inactive”.

For the compound `C/C=C\C1=CCCC1Nc1ncnc2ccc(-c3c(C)noc3C)cc12` (centres undefined), the Potency result is “inactive”. Regarding `Cc1ccc(CNc2nc(-c3ccccc3C(F)(F)F)nc3ccccc23)cc1`, the Potency entry was “inactive”. Turning to `Cn1nnnc1Sc1ncnc2scc(-c3cccc(N)c3)c12`, the Potency entry is “inactive”. The result for `CCOc1ccc(NC(=O)NCC2CCCN2c2ccc(OC)cc2)cc1` (centres undefined) reads “inactive”.

For `Fc1cc(Cl)cc(-c2ccc(CNc3nc(-c4ccccc4C(F)(F)F)nc4ccccc34)cc2)c1`, the Potency result is “inactive”. Consider `N#Cc1c(-c2ccccc2C(F)(F)F)nc2ccccc2c1NCc1ccc(-c2ccnc(C(F)(F)F)c2)cc1`, for which the Potency result is “inactive”. The result for `Cc1ccc(NC(=O)CN2C(=O)N/C(=C\c3cccn3-c3ccc(C(=O)NS(C)(=O)=O)cc3)C2=O)cc1` reads “inactive”; that for `O=C(O)c1ccc2c(c1)C(=O)N([C@H](Cc1ccc(C(F)(F)F)cc1)C(=O)O)C2=O`, “inactive”. In the case of `Cc1ccc(C(=O)Nc2ccc(N3CCCCC3)cc2)cc1` it was “inactive”; in that of `CC(=O)Nc1sc2c(c1C#N)CCN(C(C)C)C2`, “inactive”. For `Cc1cc2c(s1)c1cnn(Cc3ccc(F)c(F)c3)c(=O)c1n2C`, the Potency result was “inactive”. For `Cn1nnnc1Sc1ncnc2scc(Br)c12`, the Potency entry was “inactive”. The result for `CCOc1ccccc1-c1nnc2n1N=C(c1ccc(OC)cc1)CS2` reads “inactive”. The result for `O=S(=O)(c1ccc2c(c1)OCCO2)N1CCN(S(=O)(=O)c2ccccn2)CC1` reads “inactive”; that for `CC(C)(C)OC(=O)CC(=O)NNC(=O)c1cc2ccccc2[nH]1`, “inactive”. Take `O=S(=O)(c1cccc(-c2n[nH]c(=S)n2-c2ccccc2)c1)N1CCCC1`: the Potency entry was “inactive”. `Nc1nc(Nc2cc(F)cc(F)c2)nc(NC2CCCC2)n1`: the Potency entry is “inactive”. The result for `c1ccc(-c2nc(NCc3ccc(-c4cccnc4)cc3)c3ccccc3n2)cc1` reads “inactive”; that for `O=C1Cc2cc(S(=O)(=O)N3CCN(c4ccc([N+](=O)[O-])cc4)CC3)ccc2N1`, “inactive”.

As to `O=C(Nc1ccc(F)c(C(F)(F)F)c1)Nc1cccc(-c2ccncc2)n1`, the Potency entry was “inactive”. In the case of `CCOc1ccc(CCNC(=O)c2ccc(C3(C(F)(F)F)N=N3)cc2)cc1OCC`, the Potency result was “inactive”. On to `Cc1cc(-c2nnc3n2CCCCCC3)c(C)n1-c1ccccc1`, for which the Potency entry was “inactive”. Take `C/C(=C\c1ccsc1)C1Nc2cccc3cccc(c23)N1`: the Potency entry was “inactive”.

`O=C1CCc2cc(S(=O)(=O)Nc3ccncc3)ccc2N1`: the Potency result was “inactive”.

Consider `O=C(O)c1ccc(S(=O)(=O)N[C@H](Cc2ccc(C(F)(F)F)cc2)C(=O)O)cc1`, for which the Potency result is “inactive”.

For the compound `O=S(=O)(Nc1nc(-c2ccccc2C(F)(F)F)nc2ccccc12)c1ccc(-c2cccnc2)cc1`, the Potency entry was “inactive”. In the case of `Cc1cnc(NC(=O)c2ccc(-c3cccc([N+](=O)[O-])c3)o2)s1` it was “inactive”. With `O=C(NCc1ccccc1)n1cc(P(=S)(c2ccccc2)c2ccccc2)c2ccccc21`, the Potency entry is “inactive”. On to `CS(=O)(=O)Nc1cccc(-c2cc(F)c(S(=O)(=O)N3CCN(S(=O)(=O)c4ccc5c(c4)OCCO5)CC3)cc2F)c1`, for which the Potency result is “inactive”.

As to `Cc1cccc(C)c1OCc1cccc(C2Nc3ccccc3C(=O)N2Cc2ccco2)c1` (centres undefined), the Potency entry was “inactive”. The result for `O=C(O)c1ccc(-n2cccc2/C=C2\SC(=O)N(Cc3ccc(Br)cc3)C2=O)cc1` reads “inactive”.

For `COC(=O)c1ccccc1S(=O)(=O)Nc1cc(=O)c2ccccc2[nH]1`, the Potency entry is “inactive”. The result for `C[C@@](Cc1ccccc1)(C(=O)O)N1C(=O)c2ccc(C(=O)O)cc2C1=O` reads “inactive”.

Values taken from PubChem BioAssay (NCATS).
